For part of these data: Potency and affinity values are given separately. Activity calls are given as the source filed them.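 The calls were made as follows, unless noted: active = dose curve with midpoint inside tested range, moderate steepness, plateau gap beyond fit error, low compound glow and bead-link interference; inactive = the rest.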

The target in experiment [1] is Cell division control protein 42 homolog (Homo sapiens) (UniProt P60953). Nature of the experiment: inhibition of fluorescent GTP binding to constitutively active Cdc42 – biochemical, multiplex bead flow cytometry, Bodipy-FL-GTP, dose response (AID 1333;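 active = fitted half-maximal concentration within the tested dose range, moderate curve steepness, a statistically real signal drop, and little compound fluorescence or tag-binding interference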).
Experiment [2] shares this target. Nature of the experiment: inhibition of fluorescent GTP binding to wildtype Cdc42 – biochemical, multiplex bead flow cytometry, Bodipy-FL-GTP, dose response (AID 1334;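 active = fitted half-maximal concentration within the tested range, moderate curve steepness, significant signal drop, and little compound fluorescence or bead-linkage interference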). As to conditions: bead-based flow cytometry, Bodipy-FL-GTP binding to GST-Cdc42; at 100 µM (top of the series) unless noted. For orientation: In flow cytometry, cells or beads pass a laser one at a time.

Experiment [3] has as its target GTPase HRas (Homo sapiens) (UniProt P01112). Briefly: Ras wt fluorescent GTP loading blockade – biochemical, wildtype, multiplex bead flow cytometry, dose response (AID 1335;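 active = fitted half-maximal concentration within 10 nM to 100 µM, steepness 0.5 to 2, significant signal drop, low assay interference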). As to conditions: bead-based flow cytometry, Bodipy-GTP binding to GST-Ras; at 100 µM (top of the series) unless noted.
Experiment [4] relates to Ras-related protein Rab-7a (dog), GTP binding. Briefly: blockers of fluorescent GTP binding to Rab7 – biochemical, wildtype, multiplex bead flow cytometry, dose response (AID 1336; call rule not given here).
In experiment [5] the target is Ras-related C3 botulinum toxin substrate 1 (Homo sapiens) (UniProt P63000). Nature of the experiment: inhibition of wildtype Rac1 nucleotide loading – biochemical, multiplex bead flow cytometry, dose response (AID 1340). Particulars: GST-Rac1 beads, Bodipy-FL-GTP binding; at 100 µM (top of the series) unless noted.
Experiment [6] addresses GTPase HRas (Homo sapiens) (UniProt P01112). Nature of the experiment: blockade of GTP loading onto mutant Ras – biochemical, activated mutant, multiplex bead flow cytometry, dose response (AID 1341;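 active = dose-response curve with midpoint inside the tested range, moderate steepness, significant amplitude and little compound fluorescence or bead-attachment interference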;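 also: GST-tagged constitutively activated Ras mutant immobilized on beads and multiplexed with other GTPases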).

Chain of Cell division control protein 42 homolog (Homo sapiens) (P60953 whole entry, looked up): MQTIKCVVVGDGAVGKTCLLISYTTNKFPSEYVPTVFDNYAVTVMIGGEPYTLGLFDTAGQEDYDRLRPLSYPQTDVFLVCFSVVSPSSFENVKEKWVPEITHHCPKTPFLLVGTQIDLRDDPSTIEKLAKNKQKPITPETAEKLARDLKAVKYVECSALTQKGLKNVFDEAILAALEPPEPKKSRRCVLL
Chain of GTPase HRas (Homo sapiens) (P01112 whole entry, looked up): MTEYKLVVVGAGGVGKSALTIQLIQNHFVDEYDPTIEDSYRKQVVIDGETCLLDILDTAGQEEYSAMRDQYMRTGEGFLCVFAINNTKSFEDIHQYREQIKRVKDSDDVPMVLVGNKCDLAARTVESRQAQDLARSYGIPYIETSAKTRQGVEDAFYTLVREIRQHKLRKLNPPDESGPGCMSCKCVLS

Turning to `O=C(O)CC/C(=C\c1ccc(N2CCCC2)c([N+](=O)[O-])c1)c1nc2ccccc2s1`, the outcome in experiment [1], in experiment [4] and in experiment [6] was inactive. The fluorescence, percent of control (lower = inhibition) in experiment [2] is 34.4%. Besides, in experiment [3], the GTP binding, percent of control came to 81.8%. In experiment [5], this compound had a GTP binding signal, raw median fluorescence (lower = inhibition) (MCF (arbitrary fluorescence units)) of 244.

Take `CCC(=O)c1ccc(OCC(=O)O)c(OC)c1`: the call in experiment [1], in experiment [4] and in experiment [6] was inactive. Also, in experiment [2], the fluorescence, percent of control (lower = inhibition) is 46.1%. This compound yielded a GTP binding, percent of control in experiment [3] of 121%. The compound further displayed a GTP binding signal, raw median fluorescence (lower = inhibition) (MCF (arbitrary fluorescence units)) in experiment [5] of 64.7.

Take `COc1ccc(/C=N/NC(=O)c2ccncc2)cc1Cn1nc([N+](=O)[O-])c(Br)c1C`: the compound was called inactive in experiment [1], in experiment [4] and in experiment [6]. Besides, in experiment [2], the fluorescence, percent of control (lower = inhibition) is 38.6%. Further, the GTP binding, percent of control in experiment [3] was found to be 75.7%. Further, in experiment [5], the GTP binding signal, raw median fluorescence (lower = inhibition) (MCF (arbitrary fluorescence units)) came to 144.

Consider `O=C(O)CCN1C(=O)/C(=C\c2ccc(-c3nc4ccccc4s3)o2)SC1=S`, for which the compound was called inactive in experiment [1], in experiment [4] and in experiment [6]. Moreover, the fluorescence, percent of control (lower = inhibition) in experiment [2] was found to be 54.9%. Moreover, the GTP binding, percent of control in experiment [3] turned out to be 63.4%. The GTP binding signal, raw median fluorescence (lower = inhibition) (MCF (arbitrary fluorescence units)) in experiment [5] is 88.8.

With `CC(C)Sc1nc(-c2ccccc2)cc(=O)[nH]1`, the outcome in experiment [1], in experiment [4] and in experiment [6] was inactive. Further, the fluorescence, percent of control (lower = inhibition) in experiment [2] worked out at 88.8%. In addition, the GTP binding, percent of control in experiment [3] worked out at 156%. Also, the GTP binding signal, raw median fluorescence (lower = inhibition) (MCF (arbitrary fluorescence units)) in experiment [5] worked out at 170.

For `CCc1nnc(NC(=O)CCC(=O)N2CCN(c3ccccn3)CC2)s1`, the call in experiment [1], in experiment [4] and in experiment [6] was inactive. Also, the fluorescence, percent of control (lower = inhibition) in experiment [2] was found to be 94%. This compound also showed a GTP binding, percent of control in experiment [3] of 163%. This compound also came in with a GTP binding signal, raw median fluorescence (lower = inhibition) (MCF (arbitrary fluorescence units)) in experiment [5] of 190.

For `C=CCc1ccc(OCc2ccc(C(=O)O)o2)c(OC)c1`, the compound was called inactive in experiment [1], in experiment [4] and in experiment [6]. Also, the fluorescence, percent of control (lower = inhibition) in experiment [2] turned out to be 58.9%. In experiment [3], this compound yielded a GTP binding, percent of control of 86.5%. The compound also showed a GTP binding signal, raw median fluorescence (lower = inhibition) (MCF (arbitrary fluorescence units)) in experiment [5] of 31.4.

In the case of `CCOC(=O)c1cccnc1SCCc1ccccc1`, the call in experiment [1], in experiment [4] and in experiment [6] was inactive. Moreover, the fluorescence, percent of control (lower = inhibition) in experiment [2] was 125%. In experiment [3], this compound returned a GTP binding, percent of control of 155%. The compound also registered a GTP binding signal, raw median fluorescence (lower = inhibition) (MCF (arbitrary fluorescence units)) in experiment [5] of 95.5.

In the case of `O=C(O)CSc1ccc2nnc(-c3cccnc3)n2n1`, the call in experiment [1], in experiment [4] and in experiment [6] was inactive. Besides, the fluorescence, percent of control (lower = inhibition) in experiment [2] is 35.6%. Besides, the GTP binding, percent of control in experiment [3] is 73.9%. The compound further returned a GTP binding signal, raw median fluorescence (lower = inhibition) (MCF (arbitrary fluorescence units)) in experiment [5] of 151.

Regarding `N#C/C(=C/c1ccc(-c2ccccc2)o1)c1nc(-c2cccs2)cs1`, the outcome in experiment [1], in experiment [4] and in experiment [6] was inactive. The fluorescence, percent of control (lower = inhibition) in experiment [2] turned out to be 96.4%. In addition, the GTP binding, percent of control in experiment [3] is 107%. Besides, in experiment [5], the GTP binding signal, raw median fluorescence (lower = inhibition) (MCF (arbitrary fluorescence units)) stood at 228.

As for `CCOC(=O)Cn1nnnc1C(CC)N(Cc1cccs1)Cc1cc2cc(C)ccc2[nH]c1=O` (stereo not given), the outcome in experiment [1], in experiment [4] and in experiment [6] was inactive. Moreover, in experiment [2], the fluorescence, percent of control (lower = inhibition) was 96.4%. In experiment [3], this compound came in with a GTP binding, percent of control of 186%. Also, in experiment [5], the GTP binding signal, raw median fluorescence (lower = inhibition) (MCF (arbitrary fluorescence units)) worked out at 194.

Consider `COc1ccc(/C=N/NC(=O)Nc2cccc3nsnc23)cc1OC`, for which the result in experiment [1], in experiment [4] and in experiment [6] was inactive. For the same compound, the fluorescence, percent of control (lower = inhibition) in experiment [2] turned out to be 45.1%. The compound further gave a GTP binding, percent of control in experiment [3] of 46.7%. In addition, the GTP binding signal, raw median fluorescence (lower = inhibition) (MCF (arbitrary fluorescence units)) in experiment [5] is 132.

On to `Nc1c(C(=O)C2CC2)sc2nc(-c3cccs3)cc(C(F)(F)F)c12`, for which the compound was classed as inactive in experiment [1], in experiment [4] and in experiment [6]. In addition, in experiment [2], the fluorescence, percent of control (lower = inhibition) stood at 495%. In experiment [3], this compound yielded a GTP binding, percent of control of 441%. The same compound gave a GTP binding signal, raw median fluorescence (lower = inhibition) (MCF (arbitrary fluorescence units)) in experiment [5] of 468.

For the compound `Cc1ccccc1COc1c(C)cccc1C(=O)O`, the compound was called inactive in experiment [1], in experiment [4] and in experiment [6]. Further, in experiment [2], the fluorescence, percent of control (lower = inhibition) stood at 59.9%. In addition, the GTP binding, percent of control in experiment [3] was 209%. In addition, in experiment [5], the GTP binding signal, raw median fluorescence (lower = inhibition) (MCF (arbitrary fluorescence units)) was found to be 56.3.

In the case of `CCNC(=S)N(Cc1cccs1)Cc1cc2cc(OCC)ccc2[nH]c1=O`, the compound was called inactive in experiment [1], in experiment [4] and in experiment [6]. In experiment [2], the fluorescence, percent of control (lower = inhibition) came out at 45%. The compound also gave a GTP binding, percent of control in experiment [3] of 66%. The compound further registered a GTP binding signal, raw median fluorescence (lower = inhibition) (MCF (arbitrary fluorescence units)) in experiment [5] of 0.

For the origin of these results see PubChem BioAssay.
